Screens (PubChem)
Rows were chosen to be rich in hits. Some 0.9% of all compounds tested hit in one or more screens of this group.
SRC3 TRFRET art: flags TR-FRET format artefacts in PPARgamma SRC-3 recruitment agonist screen | TR-FRET artefact counter-screen, PPARgamma/SRC-3 format; stronger effect = higher value | AID 1048 | TR-FRET ratio at 8 µM | actives 0.39% (n = 99,000)
SRC1 TRFRET art: counter-screen for PPARgamma SRC-1 recruitment agonists: TR-FRET artefact. TR-FRET ratio at 8 µM. actives 0.34% (n = 99,000). TR-FRET detection artefact counter-screen, emission ratio; stronger effect = higher value. AID 1051; in the data active = TR-FRET ratio above about 2300
PPARg SRC-3 ag: promotes SRC-3 coactivator recruitment by human PPARgamma. P37231. biochemical PPARgamma/SRC-3 coactivator recruitment assay. activation, % at 8 µM. actives 0.26% (n = 200,000). AID 731; in the data active = activation above about 23%
Target sequence (P37231 whole entry, looked up): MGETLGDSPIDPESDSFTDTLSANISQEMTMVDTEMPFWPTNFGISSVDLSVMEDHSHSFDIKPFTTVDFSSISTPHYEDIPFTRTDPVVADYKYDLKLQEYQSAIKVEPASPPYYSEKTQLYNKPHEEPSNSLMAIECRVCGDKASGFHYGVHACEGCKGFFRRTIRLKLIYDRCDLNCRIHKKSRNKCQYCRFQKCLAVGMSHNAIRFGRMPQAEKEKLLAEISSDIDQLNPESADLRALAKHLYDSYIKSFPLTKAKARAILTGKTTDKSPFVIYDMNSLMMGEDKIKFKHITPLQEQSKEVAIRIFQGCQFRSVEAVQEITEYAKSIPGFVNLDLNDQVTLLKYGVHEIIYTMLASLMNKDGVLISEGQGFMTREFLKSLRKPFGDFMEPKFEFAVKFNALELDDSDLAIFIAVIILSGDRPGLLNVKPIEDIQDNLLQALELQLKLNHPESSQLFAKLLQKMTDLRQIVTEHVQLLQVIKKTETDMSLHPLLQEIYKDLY
TR-FRET SRC-2 ct: flags TR-FRET format artefacts in PPARgamma SRC-2 recruitment agonist screen | TR-FRET artefact counter-screen; stronger effect = higher value | TR-FRET ratio at 8 µM | actives 0.4% (n = 200,000) | AID 1049
PPARg SRC1 recr: promotes SRC-1 coactivator recruitment by human PPARgamma; activation, % at 8 µM; P37231; PPARgamma-SRC-1 coactivator recruitment biochemical assay; actives 0.41% (n = 200,000); in the data active = activation above about 19%
PPARg SRC2 recr: PPARgamma-driven SRC-2 recruitment agonism; P37231; PPARgamma LBD-SRC-2 recruitment, biochemical; activation, % at 8 µM; actives 0.34% (n = 200,000); in the data active = activation above about 22%
PPARg SRC2 ag: human PPARgamma SRC-2 recruitment agonism, confirmation | shares compounds with PPARg SRC-3 ag | biochemical SRC-2 recruitment by PPARgamma | activation, % at 8 µM | actives 52% (n = 790) | AID 1297; in the data active = activation above about 22%
PPARg SRC1 conf: human PPARgamma SRC-1 recruitment agonism, confirmation. shares compounds with PPARg SRC-3 ag. PPARgamma–SRC-1 coactivator recruitment biochemical assay. activation, % at 8 µM. actives 43% (n = 790). AID 1300; in the data active = activation above about 20%
PPARg SRC3 conf: confirmation of agonists of SRC-3 recruitment by human PPARgamma; activation, % at 8 µM; actives 29% (n = 790); shares compounds with PPARg SRC-3 ag; biochemical PPARgamma-SRC-3 coactivator recruitment, agonist mode; in the data active = activation above about 24%
Hits are given with their value; - = inactive; . = not tested or not shown. Cut-off read from the data, not from the text of the source, unless noted: active = TR-FRET ratio above about 2000; inactive = the rest.

SMILES	SRC3 TRFRET art	SRC1 TRFRET art	PPARg SRC-3 ag	TR-FRET SRC-2 ct	PPARg SRC1 recr	PPARg SRC2 recr	PPARg SRC2 ag	PPARg SRC1 conf	PPARg SRC3 conf
O=C(COc1cccc(Br)c1)N/N=C1\CCSC1	-	-	-	-	-	-	.	.	.
CC(Sc1cnc2ccccc2n1)C(=O)O (stereo not drawn)	.	.	-	-	-	26	-	-	-
Cc1cc(N)n(Cc2cccs2)n1	-	-	-	-	-	-	.	.	.
S=c1[nH]c(-c2ccc(Cl)cc2)cs1	2141	2339	-	1997	27	30	27	-	-
COc1cccc2cc(C(=O)C3=C(O)C(=O)N(Cc4ccco4)C3c3cccnc3)oc12 (stereo not drawn)	.	.	40	2226	27	26	23	-	-
COc1ccc(CC(=O)Nc2ccc(-c3nc4cc(C)ccc4o3)c(O)c2)cc1OC	.	.	-	-	43	-	41	28	25
COc1ccc(CCNC(=O)CC2SC(=NCc3ccccc3)NC2=O)cc1 (stereo not drawn)	-	-	-	-	-	-	.	.	.
CCn1cc(C(=O)Nc2nnc(C)s2)c(=O)c2cc(F)c(N3CCN(C(=O)c4ccco4)CC3)cc21	.	.	-	-	-	-	.	.	.
Cn1c(N/N=C/c2c[nH]c3ccccc23)nc2ccccc21	.	.	-	-	-	24	-	-	-
COc1ccccc1C(=O)Nc1cccnc1	-	-	-	-	-	-	.	.	.
CC[n+]1ccccc1/C=C/c1ccc(N(C)C)cc1	-	-	-	-	-	-	.	.	.
Cc1ccc(-c2nnc(NC3CCCCC3)c3ccccc23)cc1S(=O)(=O)N1CCN(C)CC1	.	.	-	-	-	-	.	.	.
CCn1c(=O)cc(SCC(=O)N2CCC(C)CC2)c2ccccc21	.	.	108.3	3414	77.1	78.8	43.8	28.6	29.0
COc1cc(NC(=O)c2cccc(C)c2)c(OC)cc1NC(=O)CN1CCOCC1	-	-	-	-	-	-	.	.	.
O=C(c1ccc2c(c1)OCO2)N1CCN(c2ccccc2)CC1	.	.	26	-	-	-	-	-	-
Cc1cc(C(=O)CSc2nnc(-c3cccnc3)n2-c2ccccc2F)c(C)n1CC1CCCO1 (stereo not drawn)	.	.	-	-	-	-	.	.	.
Cc1ccc(C(=O)N2CCN(S(=O)(=O)c3ccc(C)c([N+](=O)[O-])c3)C2)cc1	-	-	-	-	-	-	.	.	.
CC1(C)Nc2ccc(O)cc2-c2c1ssc2=S	.	.	28	-	-	25	-	-	-
COC(=O)c1sc(NC(=O)CSc2nnc(C(C)C)n2C)nc1C	.	.	-	-	19	-	-	-	-
Cc1onc(-c2ccccc2Cl)c1C(=O)Nc1ccc(F)c(F)c1	.	.	-	-	-	-	.	.	.
CCN(CC)CCCNC(=O)CSc1c2c(nc3cc(Cl)ccc13)CCCC2	2400	2550	-	2152	33	34	26	-	-
N#Cc1c(-c2ccco2)nc(SCc2ccc(F)cc2)[nH]c1=O	.	.	39	2187	20	45	24	-	-
CC(=O)c1sc(Nc2ccccn2)nc1C	.	.	74	2724	53	48	38	25	26
Cc1cc(C(=O)OCC(=O)Nc2c(F)cccc2F)c(C)n1-c1ccccc1	-	-	-	-	-	-	.	.	.
COc1cc(/C=C/C(=O)OCC(=O)Nc2ccc(C)cc2[N+](=O)[O-])ccc1O	-	-	-	-	-	24.9	-	-	-
SMILES	SRC3 TRFRET art	SRC1 TRFRET art	PPARg SRC-3 ag	TR-FRET SRC-2 ct	PPARg SRC1 recr	PPARg SRC2 recr	PPARg SRC2 ag	PPARg SRC1 conf	PPARg SRC3 conf
CCn1c(=O)cc(SCC(=O)Nc2cccnc2)c2ccccc21	.	.	27	2082	19	45	31	20	-
COc1ccc2cc(/C=N/NC(=O)CN(c3ccccc3C)S(=O)(=O)c3ccccc3)c(Cl)nc2c1	-	-	-	-	-	-	.	.	.
CCS(=O)(=O)Nc1ccc(-c2nnc(SCC(=O)c3cccc(OC)c3)o2)cc1	.	.	-	-	-	-	.	.	.
CC(Sc1nc(N2CCCCC2)c2c(c1C#N)CCCC2)C(=O)O (stereo not drawn)	.	.	-	-	19.1	29.5	24.6	-	-
CCOC(=O)C1=C(C)OC(N)=C(C#N)C1c1cc(C)sc1C (stereo not drawn)	.	.	-	-	-	-	.	.	.
Cc1cc(C(=O)OCC(=O)c2ccc(Br)s2)no1	.	.	123	2269	65	90	54	34	39
COc1ccc(N2C(=O)c3ccccc3NC2c2ccc(OC)c(COc3ccccn3)c2)cc1 (stereo not drawn)	-	-	-	-	-	-	.	.	.
COc1ccc(-c2csc3[nH]c(=S)n(-c4ccccc4)c(=O)c23)cc1OC	2099	2467	-	2183	-	25	-	-	-
O=C(Cc1cccc2ccccc12)Nc1ccc(-c2cc3ccccc3oc2=O)cc1	.	.	-	2296	24	-	24	-	-
ClCc1csc(-c2ccccc2Cl)n1	2168	-	-	2108	-	25.4	27.6	21.8	-
CC(C)Sc1oc(-c2ccco2)nc1S(=O)(=O)c1ccccc1	.	.	28	2119	19	46	55	46	35
COc1cccc(/C=C/C(=O)OCC(=O)Nc2cc(S(=O)(=O)N3CCOCC3)ccc2C)c1	-	-	-	-	-	-	.	.	.
CC1(C)Cc2ccccc2-c2nc3n(c(=O)c21)CCS3	-	-	-	-	-	-	.	.	.
Cc1ccsc1C(=O)OCC(=O)N1CCc2ccccc2C1	-	-	-	-	-	-	.	.	.
S=c1[nH]ncn2c1cc1oc3ccccc3c12	2852	2955	28	2319	31	37	-	-	-
Cc1nnc(SC(C)C(=O)Nc2ccc(Cl)cn2)n1Cc1ccccc1 (stereo not drawn)	-	-	-	-	-	-	.	.	.
O=C(c1ccc(Cl)cc1)c1cnc(-c2ccc(Cl)cc2)s1	.	.	-	-	-	-	.	.	.
CN(C)CCN1C(=O)C(O)=C(C(=O)c2cc3ccccc3o2)C1c1cccc(Br)c1 (stereo not drawn)	.	.	58.4	2387	36.3	44.8	38.1	25.8	26.3
O=C(NC(=S)Nc1ccc(S(=O)(=O)Nc2nccs2)cc1)c1ccccc1	-	-	-	-	-	-	.	.	.
O=C(NCCc1c[nH]c2ccccc12)/C(=C/c1cccnc1)NC(=O)c1cccs1	-	-	-	-	-	-	.	.	.
CCn1c(=O)cc(SCC(=O)Nc2ccc3c(c2)OCO3)c2ccccc21	.	.	32	2330	24	47	44	32	29
FC(F)(F)C(F)(F)c1nnc2ccc(-n3ccnc3)nn12	-	-	-	-	-	-	.	.	.
Cn1c(=S)[nH]c2c(c1=O)C(C)(C)Cc1ccccc1-2	2669	3109	25	2681	40	45	37	24	24
